A short description of assay [1]: E. coli DRC41 culture turbidity changes, primary screen, E. coli filamentation inducer project, strain DRC41, OD650, 48 h (AID 1152).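 Also: E. coli MC1000 strain DRC41 lacking acrAB efflux pump and sulA.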 The note with it: E. coli DRC41 (acrAB sulA), higher = more signal, called active from +8 up or from −8 down.
The nature of assay [2]: small-molecule binders of probe aLefty1, primary screen, biochemical, small-molecule microarray, 635/667 nm fluorescence (AID 1153).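 Also: score merges spot fluorescence with signal-to-noise ratio from the scanned slide images.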 The note with it: higher = more signal.
The nature of assay [3]: PSAC antagonists in infected red cells, primary screen, cell-based, P. falciparum Indochina, OD700, 1 h (AID 1154). The note with it: P. falciparum Indochina infected RBC osmotic lysis, higher = more signal, called active from +8 up or from −8 down.
A short description of assay [4]: PSAC antagonists in infected red cells, primary screen, cell-based, P. falciparum Indochina, OD700, 2 h (AID 1155).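 Also: lysis reports solute entry through the parasite surface anion channel PSAC; channel blockers reduce lysis of infected cells.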 As to conditions: P. falciparum Indochina infected erythrocytes, osmotic lysis OD700; higher = more signal, called active from +8 up or from −8 down.
Assay [5] is described as follows: osmotic lysis modulators in infected erythrocytes, primary screen, PSAC antagonist project, cell-based, P. falciparum Indochina, OD700, 3 h (AID 1156). As to conditions: higher = more signal, called active from +8 up or from −8 down.
A short description of assay [6]: PSAC antagonists in infected red cells, primary screen, cell-based, P. falciparum Indochina, OD700, 18 h (AID 1157). As to conditions: P. falciparum Indochina infected erythrocytes, osmotic lysis OD700, 18 h; higher = more signal, called active from +8 up or from −8 down.
Assay [7] can be described thus: modulators of S6 phosphorylation in cells, primary screen, cell-based, A549, cytoblot, luminescence, serum-stimulated (AID 1158).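 Also: serum-stimulated A549 lung adenocarcinoma cells; signal is phosphorylated S6 detected by cytoblot immunostaining with HRP secondary.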 As to conditions: A549 phospho-S6 cytoblot, 5 h, higher = more signal.
The target of assay [8] is NADPH oxidase 2 (Homo sapiens) (UniProt P04839). The assay can be described thus: NOX2-dependent H2O2 signal modulators, primary screen, NOX inhibitor project, cell-based, HEK293-NOX2, PMA-stimulated, Amplex Red fluorescence (AID 1159). Also: test concentration not given here. The note with it: 45 min, higher = more signal, called active from +8 up or from −8 down.
Sequence of NADPH oxidase 2 (Homo sapiens) (P04839 whole entry, looked up): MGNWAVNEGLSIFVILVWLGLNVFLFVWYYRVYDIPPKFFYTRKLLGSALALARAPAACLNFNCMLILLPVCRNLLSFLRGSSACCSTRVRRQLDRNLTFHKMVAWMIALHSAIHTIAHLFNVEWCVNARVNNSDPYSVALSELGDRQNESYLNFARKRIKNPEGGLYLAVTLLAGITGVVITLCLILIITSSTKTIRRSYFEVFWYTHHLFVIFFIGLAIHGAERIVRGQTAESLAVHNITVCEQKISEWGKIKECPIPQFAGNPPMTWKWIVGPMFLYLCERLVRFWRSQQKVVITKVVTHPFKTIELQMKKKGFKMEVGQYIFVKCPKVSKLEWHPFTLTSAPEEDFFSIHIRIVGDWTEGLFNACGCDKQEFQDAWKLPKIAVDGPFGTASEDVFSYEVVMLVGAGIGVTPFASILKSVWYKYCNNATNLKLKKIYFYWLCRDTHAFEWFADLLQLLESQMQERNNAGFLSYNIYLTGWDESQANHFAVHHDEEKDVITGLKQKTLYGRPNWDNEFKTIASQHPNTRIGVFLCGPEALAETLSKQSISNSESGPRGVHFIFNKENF
The target in assay [9] is NADPH oxidase 4 (Homo sapiens) (UniProt Q9NPH5). The experiment in a line: NOX4-dependent H2O2 signal modulators, primary screen, NOX inhibitor project, cell-based, HEK293-NOX4, tetracycline-induced, Amplex Red fluorescence (AID 1160). The note with it: 45 min, higher = more signal, called active from +8 up or from −8 down.
Sequence of NADPH oxidase 4 (Homo sapiens) (Q9NPH5 whole entry, looked up): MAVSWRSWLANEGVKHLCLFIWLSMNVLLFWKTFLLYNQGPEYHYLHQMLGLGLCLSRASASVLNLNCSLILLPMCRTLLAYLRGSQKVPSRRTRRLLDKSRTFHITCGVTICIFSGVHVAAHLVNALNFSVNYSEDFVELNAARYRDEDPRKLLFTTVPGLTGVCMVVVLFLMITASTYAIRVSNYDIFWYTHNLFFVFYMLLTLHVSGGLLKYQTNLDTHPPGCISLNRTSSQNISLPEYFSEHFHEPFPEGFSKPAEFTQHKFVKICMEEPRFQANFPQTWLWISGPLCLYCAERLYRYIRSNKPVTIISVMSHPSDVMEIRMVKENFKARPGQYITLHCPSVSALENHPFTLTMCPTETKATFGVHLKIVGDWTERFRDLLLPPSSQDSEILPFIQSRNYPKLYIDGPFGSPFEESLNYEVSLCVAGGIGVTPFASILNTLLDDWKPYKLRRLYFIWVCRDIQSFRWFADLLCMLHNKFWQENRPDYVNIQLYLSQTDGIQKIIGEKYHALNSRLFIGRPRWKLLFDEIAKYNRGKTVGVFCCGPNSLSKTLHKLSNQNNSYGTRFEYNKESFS
The target of assay [10] is NADPH oxidase 5 (Homo sapiens) (UniProt Q96PH1). The assay can be described thus: NOX5-dependent H2O2 signal modulators, primary screen, NOX inhibitor project, cell-based, HEK293-NOX5, Amplex Red fluorescence (AID 1161). The note with it: HEK293-NOX5, ionomycin, 45 min, higher = more signal.
Sequence of NADPH oxidase 5 (Homo sapiens) (Q96PH1 whole entry, looked up): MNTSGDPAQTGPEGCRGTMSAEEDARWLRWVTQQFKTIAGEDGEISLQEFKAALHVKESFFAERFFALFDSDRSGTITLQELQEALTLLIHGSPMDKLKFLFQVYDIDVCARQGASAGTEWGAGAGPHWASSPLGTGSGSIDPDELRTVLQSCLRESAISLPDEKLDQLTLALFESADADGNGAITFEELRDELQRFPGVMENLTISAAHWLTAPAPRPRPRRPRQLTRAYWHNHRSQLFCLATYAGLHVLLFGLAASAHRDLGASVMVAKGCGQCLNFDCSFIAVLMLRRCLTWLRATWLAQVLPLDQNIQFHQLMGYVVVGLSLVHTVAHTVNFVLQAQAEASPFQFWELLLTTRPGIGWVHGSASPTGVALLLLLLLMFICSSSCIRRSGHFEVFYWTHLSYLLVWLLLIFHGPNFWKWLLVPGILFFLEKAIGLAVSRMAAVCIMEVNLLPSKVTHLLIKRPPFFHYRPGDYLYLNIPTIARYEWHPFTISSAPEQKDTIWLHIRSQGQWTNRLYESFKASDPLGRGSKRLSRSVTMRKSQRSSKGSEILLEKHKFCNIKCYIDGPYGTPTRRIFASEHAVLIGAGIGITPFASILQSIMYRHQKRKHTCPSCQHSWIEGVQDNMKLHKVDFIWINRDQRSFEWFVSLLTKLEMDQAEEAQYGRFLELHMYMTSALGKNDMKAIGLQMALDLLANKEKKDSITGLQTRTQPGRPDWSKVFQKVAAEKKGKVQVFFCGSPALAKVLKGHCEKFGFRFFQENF

For 13 compounds, z-score and composite z-score results are on record in PubChem BioAssay.

The source made the active and inactive calls.

In the case of `CC(C)(C)OC(=O)CC[C@]1(C(=O)O)N=C(c2ccc(OCCCO)cc2)O[C@H]1c1ccccc1CN=[N+]=[N-]`, the z-score was 0.59 (inactive) in assay [1]; 16.3 (active) in assay [3]; 1.36 (inactive) in assay [4]; 0.0614 (inactive) in assay [5]; 0.594 (inactive) in [6]; 0.172 in assay [7]. The z-score is 0.433 (inactive) in [8], 1.01 (inactive) in [9] and 1 in [10]. In [2], this compound yielded a composite z-score of 0.0355.
For `NC(=O)NCC#Cc1ccc2c(c1)[C@]1(C(=O)N2)[C@H](C(=O)Nc2nc3ccccc3s2)[C@H]2C(=O)O[C@H](c3ccccc3)[C@H](c3ccccc3)N2[C@@H]1c1ccc(O)cc1`, the z-score in assay [1] is 0.996 (inactive); in assay [3], 2.92 (inactive); in [4], 2.35 (inactive); in assay [5], 0.962 (inactive); in assay [6], 1.19 (inactive); in assay [7], -0.0609. Further, the z-score in assay [8] was -0.23 (inactive); in assay [9] it was -1.27 (inactive); in assay [10] it was 0.16. Moreover, in assay [2], the composite z-score is 0.315.
Consider `CC(C)(C)OC(=O)CC[C@]1(C(=O)O)N=C(c2ccc(OCCCO)cc2)O[C@H]1c1ccccc1`, for which the z-score in assay [1] is 1.11 (inactive); in assay [3] it was 11.9 (active); in [4] it was 1.08 (inactive); in [5], -0.0867 (inactive); in [6] it was -0.284 (inactive); in [7], 0.733. The z-score in assay [8] was 0.643 (inactive); in assay [9], 0.228 (inactive); in [10] it was 1.68. In assay [2], this compound showed a composite z-score of -0.362.
With `C=CCNC(=O)[C@@H]1[C@H]2C(=O)O[C@H](c3ccccc3)[C@H](c3ccccc3)N2[C@H](c2ccc(OCCO)cc2)[C@@]12C(=O)N(C(=O)OCCOC)c1ccc(C#CC3=CCCCC3)cc12`, the z-score is -0.892 (inactive) in assay [1]; 6.2 (inactive) in assay [3]; 2.12 (inactive) in assay [4]; 0.669 (inactive) in assay [5]; 1.46 (inactive) in [6]; 0.0846 in assay [7]. For the same compound, the results for the z-score in [8], in [9] and in assay [10] were 1.13 (inactive), -0.0729 (inactive) and 1.69, respectively. Besides, in [2], the composite z-score came to 0.173.
As to `CCOC(=O)C1=C[C@@H](c2ccccc2)N(S(=O)(=O)c2ccc(C)cc2)[C@H]1c1cccc(Cl)c1`, the z-score in assay [1] is -1.29 (inactive); in assay [3], 1.57 (inactive); in assay [4], 1.24 (inactive); in assay [5], -0.276 (inactive); in assay [6], 0.805 (inactive); in [7] it was -0.645. Besides, the z-score in [8] is 0.14 (inactive); in [9], -0.143 (inactive); in assay [10], 0.0576. For the same compound, in assay [2], the composite z-score amounted to 0.409.
Take `CC(C)(C)OC(=O)CC[C@@]1(C(=O)O)N=C(c2ccc(OCCCO)cc2)O[C@@H]1c1ccccc1`: the z-score was 0.0442 (inactive) in assay [1]; 6.52 (inactive) in [3]; 0.0947 (inactive) in assay [4]; -0.819 (inactive) in [5]; 0.0734 (inactive) in [6]; -0.407 in assay [7]. Besides, the z-score in assay [8] was 0.104 (inactive); in [9] it was 1.27 (inactive); in assay [10], 0.548. In addition, the composite z-score in assay [2] worked out at 0.284.
Take `C=CCC(OC(C)=O)[C@@H]1[C@@H](N(Cc2cc3ccccc3o2)C(=O)c2ccc(C)cc2)c2cc(OCCCO)ccc2N1C(=O)Cc1ccc2ccccc2c1` (stereo not given in full): the z-score is 2.52 (inactive) in [1]; 1.49 (inactive) in assay [3]; 0.434 (inactive) in assay [4]; -0.884 (inactive) in assay [5]; 0.283 (inactive) in [6]; 0.866 in assay [7]. In addition, the z-score in assay [8] was 0.597 (inactive); in assay [9] it was 0.921 (inactive); in assay [10], 2.32. This compound also yielded a composite z-score in assay [2] of -0.103.
`CC(=O)n1cc(C(O)C2C=CC3C(=O)N(Cc4ccccc4)C(=O)C3N2n2cnnc2)c2ccccc21` (stereo not given): the z-score in assay [1] is -1.32 (inactive); in [3], 8.09 (active); in [4] it was 2.31 (inactive); in [5], 0.927 (inactive); in assay [6] it was 1 (inactive); in assay [7], -0.386. Also, the values for the z-score in assay [8], in assay [9] and in assay [10] were -0.0716 (inactive), -0.738 (inactive) and -0.392, respectively. This compound registered a composite z-score in assay [2] of -0.0867.
Turning to `CCOC(=O)C1=CC[C@@H](c2ccc([N+](=O)[O-])cc2)N(S(=O)(=O)c2ccc(C)cc2)[C@H]1c1ccccc1`, the z-score was -0.785 (inactive) in assay [1]; 2.13 (inactive) in [3]; 1.6 (inactive) in assay [4]; 0.106 (inactive) in assay [5]; 0.903 (inactive) in assay [6]; -0.543 in [7]. Moreover, the z-score is 1.46 (inactive) in assay [8], 1.1 (inactive) in assay [9] and 1.43 in assay [10]. This compound displayed a composite z-score in [2] of 0.206.
On to `COC1(C)CN(Cc2ccccc2Br)[C@H](/C=C/c2ccccc2)[C@H](Cc2ccccc2)O1` (stereo not given in full), for which the z-score is 1.16 (inactive) in [1]; 0.787 (inactive) in assay [3]; 0.669 (inactive) in assay [4]; 0.911 (inactive) in [5]; -0.0143 (inactive) in assay [6]; 0.52 in [7]. For the same compound, the z-score was -0.112 (inactive) in [8], 0.76 (inactive) in assay [9] and -0.271 in assay [10]. Besides, the composite z-score in assay [2] was -0.31.
For `CC(C)CCC[C@@H](C)[C@H]1CC[C@@]2(C)C3=C(CC[C@]12C)[C@@]1(C)CC[C@H](OC(=O)c2ccc(Br)cc2)C(C)(C)C1CC3` (stereo not given in full), the z-score in [1] is 3.37 (inactive); in [3], -0.571 (inactive); in assay [4] it was -0.957 (inactive); in assay [5] it was -0.149 (inactive); in assay [6] it was -2.39 (inactive); in assay [7] it was 1.62. Besides, the z-score in assay [8] is -1.07 (inactive); in [9] it was 0.175 (inactive); in assay [10], 0.929. For the same compound, the composite z-score in assay [2] was -0.0559.
For `CCOC(=O)[C@H]1C/C=C/C[C@H](C(=O)OCC)C(=O)O[C@H]2[C@@H](OC)O[C@H](CO)[C@@H](OC(=O)CCc3ccccc3)[C@@H]2OC1=O`, the z-score in assay [1] is -0.142 (inactive); in assay [3] it was 0.955 (inactive); in [4], 0.175 (inactive); in assay [5] it was -0.518 (inactive); in assay [6], 0.386 (inactive); in assay [7], -0.0947. Moreover, the figures for the z-score in assay [8], in [9] and in [10] were 0.281 (inactive), 0.273 (inactive) and 0.541, respectively. Further, the composite z-score in assay [2] turned out to be 1.63.
On to `COCCOC(=O)N1C(=O)[C@@]2(c3cc(C#CC4(O)CCCCCC4)ccc31)[C@H](C(N)=O)[C@H]1C(=O)O[C@H](c3ccccc3)[C@H](c3ccccc3)N1[C@@H]2c1ccccc1OCCO`, for which the z-score in assay [1] was 0.127 (inactive); in assay [3] it was 4.94 (inactive); in [4] it was 2.11 (inactive); in [5], 3.54 (inactive); in assay [6], 1.62 (inactive); in [7], 0.563. In addition, the z-score in assay [8] is 2.63 (inactive); in [9], 0.164 (inactive); in assay [10] it was 0.38. For the same compound, the composite z-score in [2] is -1.03.
